The values below come from ChEMBL document CHEMBL5606458, “ASAP - ZIKV NS2B-NS3 protease fluorescence single point” (2024).

The target in the test is Nonstructural protein 3 (Zika virus) (UniProt A0A024AXB9).
Setting [1] is: PRVABC59, Concentration 15.0 uM, Number of replicates 1.0.

The whole screen tested about 2,700 compounds, of which about 160 (5.9%) showed an effect of 50% or more. For the sample, strong results were picked, then their nearest neighbours and some compounds at random.

Chain of Nonstructural protein 3 (Zika virus) (A0A024AXB9 as listed by the source): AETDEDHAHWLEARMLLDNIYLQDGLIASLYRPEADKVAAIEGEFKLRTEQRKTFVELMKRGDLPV

One may read the inhibition as the relative decrease from the control value, in per cent. `O=C(NC1CCN(Cc2ccccc2)CC1)c1cc(Cl)ccc1NS(=O)(=O)c1ccc(Oc2ccccc2Cl)cc1`: under setting [1], the inhibition was 8.32%.

Consider `O=Cc1ccc(N2CCC(C(=O)NCc3cc(F)ccc3Br)CC2)cc1`, for which, for the setting “PRVABC59, Concentration 10.0 uM, Number of replicates 1.0”, the inhibition turned out to be 4.33%.

Consider `CCCC[C@H](NC(C)=O)C(=O)N[C@H](C(=O)Nc1cccc(C(N)=O)c1)c1ccc(OCc2ccccc2)cc1`, for which the inhibition (PRVABC59, Concentration 49.5 uM, Number of replicates 2.0, Standard deviation 1.5133642763760644 %) turned out to be 0.392%; the inhibition (PRVABC59, Concentration 99.01 uM, Number of replicates 2.0, Standard deviation 2.3397962878359877 %) was 3.8%; the inhibition (PRVABC59, Concentration 198.0 uM, Number of replicates 2.0, Standard deviation 2.8724328178638086 %) came to 7.97%.

Take `N=C(N)NCCC[C@H](NC(=O)c1nccs1)C(=O)N[C@@H](CCCCN)C(=O)N[C@@H](C(N)=O)c1ccc(OCc2ccc(C(F)(F)F)cc2)cc1`: the inhibition is, setting by setting: under setting [1], 91.8%; (PRVABC59, Concentration 49.5 uM, Number of replicates 2.0, Standard deviation 0.021859715861266255 %) 94.6%; (PRVABC59, Concentration 49.5 uM, Number of replicates 2.0, Standard deviation 0.024233426369399808 %) 96.9%; (PRVABC59, Concentration 49.5 uM, Number of replicates 2.0, Standard deviation 0.10948739718766008 %) 93.8%; (PRVABC59, Concentration 49.5 uM, Number of replicates 2.0, Standard deviation 0.1218738502028297 %) 97.5%; (PRVABC59, Concentration 49.5 uM, Number of replicates 2.0, Standard deviation 0.12395624169405596 %) 92.6%. The inhibition runs as follows: (PRVABC59, Concentration 49.5 uM, Number of replicates 2.0, Standard deviation 0.12648640130386196 %) 91.3%; (PRVABC59, Concentration 49.5 uM, Number of replicates 2.0, Standard deviation 0.127991549557883 %) 97.2%; (PRVABC59, Concentration 49.5 uM, Number of replicates 2.0, Standard deviation 0.13878114277667186 %) 95.3%; (PRVABC59, Concentration 49.5 uM, Number of replicates 2.0, Standard deviation 0.18792773988825517 %) 89.4%; (PRVABC59, Concentration 49.5 uM, Number of replicates 2.0, Standard deviation 0.2282484497468692 %) 91.2%; (PRVABC59, Concentration 49.5 uM, Number of replicates 2.0, Standard deviation 0.23805618998274827 %) 97%. Moreover, the inhibition came to 95.5% (PRVABC59, Concentration 49.5 uM, Number of replicates 2.0, Standard deviation 0.25515230043791925 %); 85.9% (PRVABC59, Concentration 49.5 uM, Number of replicates 2.0, Standard deviation 0.3144519047683829 %); 87.1% (PRVABC59, Concentration 49.5 uM, Number of replicates 2.0, Standard deviation 0.8044343068166325 %); 90.3% (PRVABC59, Concentration 49.5 uM, Number of replicates 2.0, Standard deviation 1.112040214687694 %); 90.4% (PRVABC59, Concentration 49.5 uM, Number of replicates 2.0, Standard deviation 1.1256998397026805 %); 84.5% (PRVABC59, Concentration 49.5 uM, Number of replicates 2.0, Standard deviation 1.7230548786677078 %). Besides, the inhibition is 90.3% (PRVABC59, Concentration 49.5 uM, Number of replicates 2.0, Standard deviation 1.876040520916915 %); 97.9% (PRVABC59, Concentration 49.8 uM, Number of replicates 2.0, Standard deviation 1.8581405857669444 %); 87.4% (PRVABC59, Concentration 49.95 uM, Number of replicates 2.0, Standard deviation 2.309253478244507 %); 88.7% (PRVABC59, Concentration 50.0 uM, Number of replicates 2.0, Standard deviation 0.36743959706585505 %); 93.4% (PRVABC59, Concentration 99.01 uM, Number of replicates 2.0, Standard deviation 0.0 %); 94.9% (PRVABC59, Concentration 99.01 uM, Number of replicates 2.0, Standard deviation 0.012046580828777775 %). Further, the inhibition worked out at 93.7% (PRVABC59, Concentration 99.01 uM, Number of replicates 2.0, Standard deviation 0.02911571730090177 %); 97.6% (PRVABC59, Concentration 99.01 uM, Number of replicates 2.0, Standard deviation 0.06378807510947981 %); 98.8% (PRVABC59, Concentration 99.01 uM, Number of replicates 2.0, Standard deviation 0.067278508515758 %); 98.7% (PRVABC59, Concentration 99.01 uM, Number of replicates 2.0, Standard deviation 0.0706826251762859 %); 97.3% (PRVABC59, Concentration 99.01 uM, Number of replicates 2.0, Standard deviation 0.071545792633789 %); 95.8% (PRVABC59, Concentration 99.01 uM, Number of replicates 2.0, Standard deviation 0.07721572387026257 %). For the same molecule, the inhibition (PRVABC59, Concentration 99.01 uM, Number of replicates 2.0, Standard deviation 0.10372575440882682 %) was determined as 99%; the inhibition (PRVABC59, Concentration 99.01 uM, Number of replicates 2.0, Standard deviation 0.10948739718766008 %) was 97%; the inhibition (PRVABC59, Concentration 99.01 uM, Number of replicates 2.0, Standard deviation 0.11599352189858977 %) came to 97.7%; the inhibition (PRVABC59, Concentration 99.01 uM, Number of replicates 2.0, Standard deviation 0.1471970254873272 %) is 98.8%; the inhibition (PRVABC59, Concentration 99.01 uM, Number of replicates 2.0, Standard deviation 0.27009049224933246 %) is 94.8%; the inhibition (PRVABC59, Concentration 99.01 uM, Number of replicates 2.0, Standard deviation 0.8601032130289737 %) was found to be 94.3%. For the same molecule, the inhibition reads like this: (PRVABC59, Concentration 99.01 uM, Number of replicates 2.0, Standard deviation 0.9406367368140138 %) 94.2%; (PRVABC59, Concentration 99.01 uM, Number of replicates 2.0, Standard deviation 1.3348561042489029 %) 88.7%; (PRVABC59, Concentration 99.01 uM, Number of replicates 2.0, Standard deviation 1.4059433391708933 %) 94.2%; (PRVABC59, Concentration 99.01 uM, Number of replicates 2.0, Standard deviation 1.7588979073405244 %) 89.5%; (PRVABC59, Concentration 99.5 uM, Number of replicates 2.0, Standard deviation 0.12741970111728718 %) 93.3%; (PRVABC59, Concentration 99.5 uM, Number of replicates 2.0, Standard deviation 0.16892187143335857 %) 101%. The inhibition came out at 94.6% (PRVABC59, Concentration 99.9 uM, Number of replicates 2.0, Standard deviation 1.5690280406728871 %); 98% (PRVABC59, Concentration 100.0 uM, Number of replicates 2.0, Standard deviation 4.458993610342439 %); 96.7% (PRVABC59, Concentration 198.0 uM, Number of replicates 2.0, Standard deviation 0.0026488451352126683 %); 98.8% (PRVABC59, Concentration 198.0 uM, Number of replicates 2.0, Standard deviation 0.013907785659018856 %); 97.6% (PRVABC59, Concentration 198.0 uM, Number of replicates 2.0, Standard deviation 0.021082865149513456 %); 97.8% (PRVABC59, Concentration 198.0 uM, Number of replicates 2.0, Standard deviation 0.03251443916482027 %). Moreover, the inhibition is 97.2% (PRVABC59, Concentration 198.0 uM, Number of replicates 2.0, Standard deviation 0.03514709991020475 %); 99.1% (PRVABC59, Concentration 198.0 uM, Number of replicates 2.0, Standard deviation 0.0599254007371534 %); 99.6% (PRVABC59, Concentration 198.0 uM, Number of replicates 2.0, Standard deviation 0.06866497124437239 %); 97.3% (PRVABC59, Concentration 198.0 uM, Number of replicates 2.0, Standard deviation 0.07418384817578288 %); 98.9% (PRVABC59, Concentration 198.0 uM, Number of replicates 2.0, Standard deviation 0.0745722735316593 %); 96.4% (PRVABC59, Concentration 198.0 uM, Number of replicates 2.0, Standard deviation 0.07483122376891023 %). For the same molecule, the inhibition reads like this: (PRVABC59, Concentration 198.0 uM, Number of replicates 2.0, Standard deviation 0.07712401232790286 %) 99.5%; (PRVABC59, Concentration 198.0 uM, Number of replicates 2.0, Standard deviation 0.08816716098733327 %) 99.7%; (PRVABC59, Concentration 198.0 uM, Number of replicates 2.0, Standard deviation 0.09263944737652126 %) 98.7%; (PRVABC59, Concentration 198.0 uM, Number of replicates 2.0, Standard deviation 0.09449525741015294 %) 99.7%; (PRVABC59, Concentration 198.0 uM, Number of replicates 2.0, Standard deviation 0.3759148225392137 %) 97%; (PRVABC59, Concentration 198.0 uM, Number of replicates 2.0, Standard deviation 0.4983928899622956 %) 97.6%. Besides, the inhibition runs as follows: (PRVABC59, Concentration 198.0 uM, Number of replicates 2.0, Standard deviation 0.5225777631622108 %) 97.2%; (PRVABC59, Concentration 198.0 uM, Number of replicates 2.0, Standard deviation 0.6944775623239552 %) 94.7%; (PRVABC59, Concentration 198.0 uM, Number of replicates 2.0, Standard deviation 1.5146538856468006 %) 93.1%; (PRVABC59, Concentration 200.0 uM, Number of replicates 1.0) 97.4%.

Regarding `NC(=O)c1cccc(NC(=O)[C@@H](NC(=O)c2ccc(Oc3ccc(C(F)(F)F)cc3)cc2)c2ccc(OCc3ccccc3)cc2)c1`, the inhibition was 6.3% (PRVABC59, Concentration 49.5 uM, Number of replicates 2.0, Standard deviation 0.46044521626223894 %); 14.7% (PRVABC59, Concentration 99.01 uM, Number of replicates 2.0, Standard deviation 0.010097036204057861 %); 30.3% (PRVABC59, Concentration 198.0 uM, Number of replicates 2.0, Standard deviation 0.34129506399757725 %).
